Several values for one entry are separate records, joined by “and”; a condition that tells them apart may be missing. Equal entries are not always repeated. The campaign covered roughly 5,500 compounds. About 2,000 (36%) were called active. Not shown: some 18% with an inconclusive outcome. Cut-off read from the data, not from the text of the source: active = normalized growth mostly below about 0.91 (no sharp cut-off); inconclusive = no clear call, values can overlap the other calls; inactive = mostly above about 0.92. This is one part of the list.
Test: chemical genetic growth profiling, strain panel (AID 1159580);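 note: tested at 20 µM; growth read once vehicle control cultures reached saturation at 30 °C; 1 = growth at the plate median or of vehicle wells; lower values mean less growth of the strain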
Details: S. cerevisiae deletion strains, growth OD

Measured: normalized growth

CN1CC(=O)N=C1N
inactive: locus YAL013W, strain DEP1, active compounds read low 1.01 | locus YAL021C, strain ccr4, active compounds read low 1.01 | locus YAL026C, strain drs2, active compounds read low 1.03 | locus YAL030W, strain snc1, active compounds read low 1.02 | locus YBL061C, strain skt5, active compounds read low 1.03 | locus YBR009C, strain hhf1, active compounds read low 1.05 | locus YBR021W, strain FUR4, active compounds read low 1 | locus YBR023C, strain chs3, active compounds read low 1.03 | locus YBR171W, strain sec66, active compounds read low 1.03 | locus YBR229C, strain ROT2, active compounds read low 1 | locus YBR231C, strain swc5, active compounds read low 1.03 | locus YBR279W, strain paf1, active compounds read low 1.03 | locus YCL011C, strain gbp2, active compounds read low 1.03 | locus YCL016C, strain dcc1, active compounds read low 1.02 | locus YCL029C, strain bik1, active compounds read low 0.986 | locus YCL061C, strain MRC1, active compounds read low 1.01 | locus YCL069W, strain vba3, active compounds read low 1.02 | locus YCR088W, strain abp1, active compounds read low 1.01 | locus YDL005C, strain med2, active compounds read low 1.02 | locus YDL035C, strain GPR1, active compounds read low 1.01 | locus YDL040C, strain nat1, active compounds read low 1.01 | locus YDL074C, strain BRE1, active compounds read low 1.03 | locus YDL101C, strain DUN1, active compounds read low 1.02 | locus YDL134C, strain PPH21, active compounds read low 1 | locus YDL185W, strain tfp1, active compounds read low 0.992 | locus YDL192W, strain arf1, active compounds read low 1 | locus YDR001C, strain nth1, active compounds read low 1.01 | locus YDR069C, strain doa4, active compounds read low 1.04 | locus YDR101C, strain arx1, active compounds read low 0.991 | locus YDR137W, strain rgp1, active compounds read low 1.1 | locus YDR159W, strain sac3, active compounds read low 1.05 | locus YDR162C, strain NBP2, active compounds read low 1.02 | locus YDR195W, strain ref2 0.969 | locus YDR297W, strain sur2, active compounds read low 1.02 | locus YDR318W, strain mcm21, active compounds read low 0.997 | locus YDR334W, strain swr1, active compounds read low 1.02 | locus YDR335W, strain msn5, active compounds read low 1.03 | locus YDR388W, active compounds read low 0.997 | locus YDR392W, strain spt3, active compounds read low 1.02 | locus YDR502C, strain sam2, active compounds read low 0.995 | locus YEL003W, strain gim4, active compounds read low 1.04 | locus YEL037C, strain rad23, active compounds read low 1.01 | locus YEL061C, strain CIN8 (second series), active compounds read low 1.02 | locus YEL061C, strain CIN8, active compounds read low 1.01 | locus YER015W, strain faa2, active compounds read low 1.02 | locus YER016W, strain bim1, active compounds read low 1.02 | locus YER110C, active compounds read low 0.992 | locus YER111C, strain swi4, active compounds read low 1.04 | locus YER155C, strain BEM2 (second series), active compounds read low 1.06 | locus YER155C, strain BEM2, active compounds read low 1.01 | locus YER167W, strain BCK2, active compounds read low 1.01 | locus YFR010W, strain ubp6, active compounds read low 1.03 | locus YGL078C, strain dbp3, active compounds read low 0.995 | locus YGL086W, strain mad1, active compounds read low 0.998 | locus YGL167C, strain pmr1, active compounds read low 1.03 | locus YGL173C, strain kem1, active compounds read low 1.03 | locus YGL227W, strain vid30, active compounds read low 1.02 | locus YGL240W, strain doc1, active compounds read low 1.05 | locus YGL248W, strain PDE1, active compounds read low 1.01 | locus YGL253W, strain hxk2, active compounds read low 1.02 | locus YGR078C, strain PAC10, active compounds read low 1.01 | locus YGR135W, strain pre9, active compounds read low 1 | locus YGR229C, strain SMI1, active compounds read low 1.02 | locus YGR252W, strain gcn5, active compounds read low 0.965 | locus YHR013C, strain ard1, active compounds read low 1.06 | locus YHR027C, strain rpn1, active compounds read low 1.02 | locus YHR030C, strain SLT2, active compounds read low 1.01 and 0.962 | locus YHR079C, strain IRE1 (second series), active compounds read low 0.994 | locus YHR079C, strain IRE1, active compounds read low 0.966 | locus YHR094C, strain hxt1, active compounds read low 0.994 | locus YHR129C, strain ARP1, active compounds read low 1.01 | locus YHR142W, strain chs7, active compounds read low 0.996 | locus YHR200W, strain rpn10, active compounds read low 0.997 | locus YIL066C, strain RNR3, active compounds read low 1.02 | locus YIL073C, strain SPO22, active compounds read low 1.03 | locus YIL125W, strain kgd1, active compounds read low 0.988 | locus YIR030C, strain dcg1, active compounds read low 0.998 | locus YJL092W, strain hpr5, active compounds read low 1.01 | locus YJL095W, strain BCK1 (second series), active compounds read low 1.03 | locus YJL095W, strain BCK1, active compounds read low 1.03 and 0.956 | locus YJL115W, strain asf1, active compounds read low 1.02 | locus YJL129C, strain trk1, active compounds read low 1.04 | locus YJL134W, strain LCB3, active compounds read low 1.01 | locus YJL154C, strain vps35, active compounds read low 1.02 | locus YJL164C, strain tpk1, active compounds read low 1.05 | locus YJL166W, strain qcr8, active compounds read low 1.03 | locus YJL168C, strain set2, active compounds read low 1 | locus YJL187C, strain SWE1 (second series), active compounds read low 1.02 | locus YJL187C, strain SWE1, active compounds read low 1.03
